# Source: the supplement of paper PMC10849652
# Targets with a hit are over-represented here; the source holds about 7,900 in all. About 0.6% of all pairs of compound and target were hits. A number with no mark means an inactive call.
# How the values were obtained:
# Test in all cases: log2 fold change, soluble protein after heating vs DMSO (PISA); higher = thermal stabilisation; K562 cells, 10 uM, 30 min; active = over 0.2 and 3.5 SD of the protein, either way, in both replicates (recomputed)
# [1] = compound: COC1=CC=C(C=C1)CN2C=CC3=C2C=C(C=C3)C(=O)NO
# In short: (§1)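 K562 cells (2×10^6 cells/mL) were treated with 10 μM compound for 30 min, and aliquots were heated for 3 min over 48°C-58°C. Pooled aliquots were extracted in PBS with 0.5% NP-40 at 4°C, and the supernatant after 21,000xg for 90 min was measured by TMTpro 16plex LC-MS/MS with channel sums equalised. Reported thermal stability, relative to control samples and from duplicates, is a log2 fold change.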
# filanesib = compound: CON(C)C(=O)N1N=C(c2cc(F)ccc2F)S[C@@]1(CCCN)c1ccccc1 [filanesib]
# In short: as §1
# idasanutlin = compound: COc1cc(C(=O)O)ccc1NC(=O)[C@@H]1N[C@@H](CC(C)(C)C)[C@](C#N)(c2ccc(Cl)cc2F)[C@H]1c1cccc(Cl)c1F [idasanutlin]
# In short: as §1
# alisertib = compound: COc1cc(Nc2ncc3c(n2)-c2ccc(Cl)cc2C(c2c(F)cccc2OC)=NC3)ccc1C(=O)O [alisertib]
# In short: as §1
# gefitinib = compound: COc1cc2ncnc(Nc3ccc(F)c(Cl)c3)c2cc1OCCCN1CCOCC1 [gefitinib]
# In short: as §1
# [2] = compound: COc1cccc2cc(-c3nc([C@H]4CC[C@H](C(=O)O)CC4)n4ncnc(N)c34)[nH]c12
# In short: as §1
# pictilisib = compound: CS(=O)(=O)N1CCN(Cc2cc3nc(-c4cccc5[nH]ncc45)nc(N4CCOCC4)c3s2)CC1 [pictilisib]
# In short: as §1
# [3] = compound: CS(=O)(=O)c1ccc(-c2cnc(N)c(C(=O)Nc3ccccc3)n2)cc1
# In short: as §1
# crizotinib = compound: C[C@@H](Oc1cc(-c2cnn(C3CCNCC3)c2)cnc1N)c1c(Cl)ccc(F)c1Cl [crizotinib]
# In short: as §1
# gandotinib = compound: Cc1cc(Nc2cc(CN3CCOCC3)c3nc(C)c(Cc4ccc(Cl)cc4F)n3n2)n[nH]1 [gandotinib]
# In short: as §1
# doramapimod = compound: Cc1ccc(-n2nc(C(C)(C)C)cc2NC(=O)Nc2ccc(OCCN3CCOCC3)c3ccccc23)cc1 [doramapimod]
# In short: as §1
# zotarolimus = compound: CO[C@H]1C[C@@H]2CC[C@@H](C)[C@@](O)(O2)C(=O)C(=O)N2CCCC[C@H]2C(=O)O[C@H]([C@H](C)C[C@@H]2CC[C@H](n3cnnn3)[C@H](OC)C2)CC(=O)[C@H](C)/C=C(\C)[C@@H](O)[C@@H](OC)C(=O)[C@H](C)C[C@H](C)/C=C/C=C/C=C/1C [zotarolimus]
# In short: as §1
# [4] = compound: COc1cc2nc(-c3cc(F)ccc3O)nc(N[C@@H]3CNC[C@H]3C(C)(C)O)c2cc1OC
# In short: as §1
# lapatinib = compound: CS(=O)(=O)CCNCc1ccc(-c2ccc3ncnc(Nc4ccc(OCc5cccc(F)c5)c(Cl)c4)c3c2)o1 [lapatinib]
# In short: as §1
# [5] = compound: C[C@H](C1=CC=C(C=C1)C(=O)NC2=C3C=CNC3=NC=C2)N
# In short: as §1
# duvelisib = compound: C[C@H](Nc1ncnc2nc[nH]c12)c1cc2cccc(Cl)c2c(=O)n1-c1ccccc1 [duvelisib]
# In short: as §1
# tozasertib = compound: Cc1cc(Nc2cc(N3CCN(C)CC3)nc(Sc3ccc(NC(=O)C4CC4)cc3)n2)n[nH]1 [tozasertib]
# In short: as §1
# [6] = compound: Cc1cc(SCc2sc(-c3ccc(C(F)(F)F)cc3)nc2C)ccc1OCC(=O)O
# In short: as §1
# [7] = compound: C[C@@H]1COCCN1C2=NC(=NC(=C2)C3(CC3)S(=O)(=O)C)C4=C5C=CNC5=CC=C4
# In short: as §1
# ispinesib = compound: Cc1ccc(C(=O)N(CCCN)[C@@H](c2nc3cc(Cl)ccc3c(=O)n2Cc2ccccc2)C(C)C)cc1 [ispinesib]
# In short: as §1
# Chain of UniProt Q9UHC9 (Q9UHC9 whole entry, looked up): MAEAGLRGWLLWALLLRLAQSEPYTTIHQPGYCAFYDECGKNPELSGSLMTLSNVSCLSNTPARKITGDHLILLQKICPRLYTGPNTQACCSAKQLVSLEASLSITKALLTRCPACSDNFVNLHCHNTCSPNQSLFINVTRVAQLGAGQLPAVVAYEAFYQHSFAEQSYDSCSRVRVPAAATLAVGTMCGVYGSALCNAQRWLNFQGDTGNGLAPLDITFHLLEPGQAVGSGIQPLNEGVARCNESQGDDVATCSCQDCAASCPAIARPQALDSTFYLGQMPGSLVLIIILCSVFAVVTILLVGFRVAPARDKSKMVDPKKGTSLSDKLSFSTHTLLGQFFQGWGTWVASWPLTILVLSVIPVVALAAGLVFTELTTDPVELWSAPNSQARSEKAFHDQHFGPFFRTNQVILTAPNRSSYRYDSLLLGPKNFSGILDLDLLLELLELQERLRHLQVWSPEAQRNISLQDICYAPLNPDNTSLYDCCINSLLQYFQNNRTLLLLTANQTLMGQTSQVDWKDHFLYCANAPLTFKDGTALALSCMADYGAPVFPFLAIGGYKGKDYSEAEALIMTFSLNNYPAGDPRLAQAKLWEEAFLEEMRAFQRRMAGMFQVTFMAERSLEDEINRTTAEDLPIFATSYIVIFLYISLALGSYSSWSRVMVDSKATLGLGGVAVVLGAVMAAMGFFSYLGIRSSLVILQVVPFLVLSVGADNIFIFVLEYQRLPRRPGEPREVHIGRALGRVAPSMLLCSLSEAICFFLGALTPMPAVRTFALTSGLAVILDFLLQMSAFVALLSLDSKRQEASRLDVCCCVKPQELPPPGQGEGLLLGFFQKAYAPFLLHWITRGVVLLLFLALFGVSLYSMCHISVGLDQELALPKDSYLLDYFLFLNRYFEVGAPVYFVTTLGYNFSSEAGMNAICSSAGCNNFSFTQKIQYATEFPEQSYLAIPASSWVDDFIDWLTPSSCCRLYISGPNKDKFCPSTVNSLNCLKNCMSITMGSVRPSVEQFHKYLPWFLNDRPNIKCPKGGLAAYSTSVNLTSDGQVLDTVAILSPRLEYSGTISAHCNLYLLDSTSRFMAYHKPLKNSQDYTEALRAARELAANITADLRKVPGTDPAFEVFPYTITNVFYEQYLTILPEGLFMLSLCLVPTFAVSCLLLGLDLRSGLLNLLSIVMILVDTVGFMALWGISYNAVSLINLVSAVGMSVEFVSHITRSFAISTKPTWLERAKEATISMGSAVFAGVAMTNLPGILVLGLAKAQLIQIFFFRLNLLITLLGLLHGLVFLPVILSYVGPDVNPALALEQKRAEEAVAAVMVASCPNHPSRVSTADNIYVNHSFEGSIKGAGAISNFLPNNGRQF
# Chain of UniProt Q4G0T1 (Q4G0T1 whole entry, looked up): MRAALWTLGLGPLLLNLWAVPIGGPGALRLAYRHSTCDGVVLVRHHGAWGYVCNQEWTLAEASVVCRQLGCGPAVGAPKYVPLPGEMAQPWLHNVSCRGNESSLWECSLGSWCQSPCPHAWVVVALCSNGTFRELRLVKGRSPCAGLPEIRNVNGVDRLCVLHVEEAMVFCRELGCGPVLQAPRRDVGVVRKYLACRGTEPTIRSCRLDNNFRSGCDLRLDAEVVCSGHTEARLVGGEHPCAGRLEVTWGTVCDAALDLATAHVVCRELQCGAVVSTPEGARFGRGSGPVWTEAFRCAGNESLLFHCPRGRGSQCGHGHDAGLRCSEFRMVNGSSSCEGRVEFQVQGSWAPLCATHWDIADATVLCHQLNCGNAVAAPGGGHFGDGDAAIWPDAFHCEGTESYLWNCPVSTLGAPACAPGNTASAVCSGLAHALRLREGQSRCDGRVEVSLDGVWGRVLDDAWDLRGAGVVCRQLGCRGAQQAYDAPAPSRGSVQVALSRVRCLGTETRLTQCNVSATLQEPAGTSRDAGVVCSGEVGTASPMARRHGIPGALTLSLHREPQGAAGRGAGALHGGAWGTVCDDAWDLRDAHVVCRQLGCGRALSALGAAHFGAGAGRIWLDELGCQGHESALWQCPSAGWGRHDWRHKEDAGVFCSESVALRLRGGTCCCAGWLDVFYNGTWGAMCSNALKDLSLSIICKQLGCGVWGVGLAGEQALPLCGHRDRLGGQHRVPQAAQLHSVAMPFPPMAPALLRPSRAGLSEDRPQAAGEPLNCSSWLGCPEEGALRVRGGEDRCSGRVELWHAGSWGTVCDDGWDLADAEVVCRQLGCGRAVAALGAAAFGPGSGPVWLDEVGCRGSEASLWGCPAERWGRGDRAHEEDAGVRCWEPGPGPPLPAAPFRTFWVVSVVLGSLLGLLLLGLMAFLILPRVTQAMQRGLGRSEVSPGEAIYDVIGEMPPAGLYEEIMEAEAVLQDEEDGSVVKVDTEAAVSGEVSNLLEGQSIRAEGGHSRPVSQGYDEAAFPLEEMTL
# Chain of UniProt Q99549 (Q99549 whole entry, looked up): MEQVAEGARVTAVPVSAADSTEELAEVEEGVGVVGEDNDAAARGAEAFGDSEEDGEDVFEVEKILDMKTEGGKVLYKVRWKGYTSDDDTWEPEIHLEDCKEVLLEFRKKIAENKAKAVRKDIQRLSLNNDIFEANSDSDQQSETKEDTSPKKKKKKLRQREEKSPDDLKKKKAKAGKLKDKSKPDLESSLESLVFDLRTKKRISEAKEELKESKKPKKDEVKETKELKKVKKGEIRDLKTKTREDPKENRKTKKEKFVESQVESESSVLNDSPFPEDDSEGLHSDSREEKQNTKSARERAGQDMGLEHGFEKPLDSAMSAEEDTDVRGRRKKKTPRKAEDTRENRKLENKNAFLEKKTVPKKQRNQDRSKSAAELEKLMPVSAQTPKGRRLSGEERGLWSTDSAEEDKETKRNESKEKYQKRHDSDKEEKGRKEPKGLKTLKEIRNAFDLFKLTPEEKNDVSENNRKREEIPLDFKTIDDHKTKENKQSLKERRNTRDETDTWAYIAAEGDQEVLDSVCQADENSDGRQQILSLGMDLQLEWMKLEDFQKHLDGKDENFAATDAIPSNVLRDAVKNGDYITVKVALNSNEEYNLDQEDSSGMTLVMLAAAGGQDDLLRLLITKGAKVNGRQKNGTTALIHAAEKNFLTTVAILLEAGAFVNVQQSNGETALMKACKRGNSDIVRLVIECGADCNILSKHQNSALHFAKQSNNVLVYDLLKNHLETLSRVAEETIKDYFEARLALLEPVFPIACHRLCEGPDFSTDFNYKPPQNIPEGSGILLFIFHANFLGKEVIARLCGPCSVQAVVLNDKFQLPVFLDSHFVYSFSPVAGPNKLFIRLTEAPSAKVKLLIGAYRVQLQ
# Chain of UniProt Q9Y5B8 (Q9Y5B8 whole entry, looked up): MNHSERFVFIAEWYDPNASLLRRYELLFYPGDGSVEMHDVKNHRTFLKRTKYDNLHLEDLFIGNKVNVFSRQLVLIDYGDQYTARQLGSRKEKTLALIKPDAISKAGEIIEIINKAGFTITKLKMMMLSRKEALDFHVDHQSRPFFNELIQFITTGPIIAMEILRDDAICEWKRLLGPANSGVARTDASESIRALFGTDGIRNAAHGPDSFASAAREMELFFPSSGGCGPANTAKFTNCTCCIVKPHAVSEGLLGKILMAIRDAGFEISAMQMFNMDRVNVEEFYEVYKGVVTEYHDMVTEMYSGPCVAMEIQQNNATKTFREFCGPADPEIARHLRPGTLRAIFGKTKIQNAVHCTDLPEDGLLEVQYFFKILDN
# Chain of UniProt Q9BT67 (Q9BT67 whole entry, looked up): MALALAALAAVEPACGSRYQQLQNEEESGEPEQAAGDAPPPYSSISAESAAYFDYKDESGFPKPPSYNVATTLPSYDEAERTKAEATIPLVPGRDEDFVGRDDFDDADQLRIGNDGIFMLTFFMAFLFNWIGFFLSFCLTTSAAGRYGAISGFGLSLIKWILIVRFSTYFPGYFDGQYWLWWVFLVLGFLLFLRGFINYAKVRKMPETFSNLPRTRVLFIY
# Chain of UniProt O75438 (O75438 whole entry, looked up): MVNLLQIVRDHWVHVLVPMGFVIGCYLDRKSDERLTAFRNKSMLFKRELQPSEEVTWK
# Chain of UniProt Q16656 (Q16656 whole entry, looked up): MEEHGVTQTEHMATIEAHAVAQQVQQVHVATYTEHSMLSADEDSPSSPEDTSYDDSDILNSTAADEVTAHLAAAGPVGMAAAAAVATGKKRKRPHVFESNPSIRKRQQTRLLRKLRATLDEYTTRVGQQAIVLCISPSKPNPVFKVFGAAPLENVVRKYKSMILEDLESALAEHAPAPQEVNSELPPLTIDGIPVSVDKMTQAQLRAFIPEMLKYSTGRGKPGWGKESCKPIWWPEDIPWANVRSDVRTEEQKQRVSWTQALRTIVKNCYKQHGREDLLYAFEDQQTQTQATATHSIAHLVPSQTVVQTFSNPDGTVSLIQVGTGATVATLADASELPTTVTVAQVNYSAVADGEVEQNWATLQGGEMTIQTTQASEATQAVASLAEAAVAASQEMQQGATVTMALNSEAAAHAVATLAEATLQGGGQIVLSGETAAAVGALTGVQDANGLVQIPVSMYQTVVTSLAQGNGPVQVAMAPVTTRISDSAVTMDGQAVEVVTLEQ
# Chain of UniProt P25208 (P25208 whole entry, looked up): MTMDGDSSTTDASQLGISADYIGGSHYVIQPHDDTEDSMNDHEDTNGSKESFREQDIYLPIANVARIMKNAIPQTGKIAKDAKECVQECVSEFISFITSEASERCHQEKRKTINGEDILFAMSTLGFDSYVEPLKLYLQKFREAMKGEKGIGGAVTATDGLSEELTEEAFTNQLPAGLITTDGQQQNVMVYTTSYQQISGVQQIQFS
# Chain of UniProt O00483 (O00483 whole entry, looked up): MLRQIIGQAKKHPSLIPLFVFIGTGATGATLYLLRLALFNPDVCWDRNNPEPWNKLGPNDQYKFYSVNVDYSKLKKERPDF
# Chain of UniProt Q8WUY8 (Q8WUY8 whole entry, looked up): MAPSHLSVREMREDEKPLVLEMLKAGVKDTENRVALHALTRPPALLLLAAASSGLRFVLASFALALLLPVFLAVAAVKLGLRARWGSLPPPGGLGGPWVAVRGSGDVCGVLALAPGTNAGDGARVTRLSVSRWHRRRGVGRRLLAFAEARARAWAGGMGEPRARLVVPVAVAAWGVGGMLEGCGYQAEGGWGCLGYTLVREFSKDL
Target,log2 fold change [1],log2 fold change (filanesib),log2 fold change (idasanutlin),log2 fold change (alisertib),log2 fold change (gefitinib),log2 fold change [2],log2 fold change (pictilisib),log2 fold change [3],log2 fold change (crizotinib),log2 fold change (gandotinib),log2 fold change (doramapimod),log2 fold change (zotarolimus),log2 fold change [4],log2 fold change (lapatinib),log2 fold change [5],log2 fold change (duvelisib),log2 fold change (tozasertib),log2 fold change [6],log2 fold change [7],log2 fold change (ispinesib)
MITF (UniProt O75030),0.122,0.106,-0.042,0.008,-0.13,0,-0.397,0.026,-0.137,-0.13,0.006,–,–,–,–,–,–,–,–,–
NPC1L1 (UniProt Q9UHC9),-0.177,-0.099,-0.041,-0.144,0.557,0.106,–,0.002,-0.07,–,0.033,-0.09,0.079,-0.105,-0.044,0.107,-0.059,-0.159,–,–
OSBPL3 (UniProt Q9H4L5),-0.052,0.582,0.277,–,0.174,–,–,0.245,-0.017,–,0.189,0.14,-0.688,0.391,0.572,-0.098,0.198,0.063,-0.416,-0.36
MRPS21 (UniProt P82921),0.007,0.032,-0.293,0.043,0.019,0.021,–,0.146,-0.128,–,0.037,0.026,-0.053,0.261,0.209,0.155,0.004,0.16,0.07,-0.239
NDFIP1 (UniProt Q9BT67),0.051,-0.134,-0.034,-0.105,-0.155,-0.14,0.228,0.349,-0.004,0.052,-0.068,0.106,–,–,-0.167,0.039,0.046,0.08,0.045,0.015
ORC5 (UniProt O43913),0.016,0.104,-0.013,0.125,0.088,0.018,0.012,0.166,-0.766 (active),-0.226,-0.104,0.028,0.07,0.062,0.008,0.074,-0.007,0.135,–,-0.152
NME7 (UniProt Q9Y5B8),-0.1,0.124,-0.041,0.054,–,-0.077,0.071,-0.187,-0.136,-0.091,0.033,0.058,0.015,-0.046,0.046,-0.031,0.068,0.056,-0.027,-0.117
NFYB (UniProt P25208),0.245,-0.036,0.066,-0.097,0.039,0.02,-0.155,-0.004,0.069,0.011,-0.028,-0.024,-0.047,0.078,-0.084,-0.123,0.085,-0.124,–,0.168
NAT14 (UniProt Q8WUY8),0.151,-0.001,-0.041,-0.013,-0.016,0.12,–,0.006,-0.228,–,-0.02,0.107,-0.086,0.081,-0.119,0.03,-0.063,0,-0.019,-0.418 (active)
NDUFA4 (UniProt O00483),-0.022,-0.031,0.038,-0.024,0.024,0.019,-0.025,-0.045,0.138,-0.099,0.034,-0.019,-0.044,0.048,-0.055,0.142,0.025,0.022,0.162,0.204
MSH6 (UniProt P52701),0.09,-0.154,-0.003,0.75,0.068,-0.04,-0.026,0.075,-0.427,-0.196,-0.053,0.088,-0.017,0.008,-0.018,0.009,0.099,0.185,0.152,-0.087
NA isoform 3 (UniProt Q4G0T1),-0.007,0.049,0.052,-0.09,0.016,0.106,–,0.023,-0.004,–,0.077,0.044,0.039,0.112,-0.157,0.042,0.005,-0.001,–,-0.099
MYLK (UniProt Q15746),-0.293,0.041,–,-0.095,0.342,0.16,0.098,0.279,0.027,-0.018,1.42 (active),0.01,0.043,0.06,0.107,0.009,0.327,0.04,–,-0.054
MINK1 (UniProt Q8N4C8),-0.054,-0.003,0.013,-0.042,–,0.024,-0.019,0.032,-0.207,-0.024,-0.035,0.014,-0.064,0.024,-0.067,0.022,-0.149,0.073,-0.038,-0.032
MPHOSPH8 isoform 2 (UniProt Q99549),-0.002,0.128,0.062,-0.016,–,0.125,–,-0.068,-0.036,–,0.059,-0.191,0.032,0.024,0.045,-0.006,0.04,-0.018,-0.05,0.18
PAFAH2 (UniProt Q99487),-0.025,-0.089,0.153,–,–,–,–,0.005,0.029,–,0.053,0.012,0.043,-0.037,0.08,0.215,-0.011,-0.057,–,-0.044
NRF1 isoform 4 (UniProt Q16656),0.048,-0.054,0.03,-0.077,0.03,0.019,0.167,0.03,0.071,-0.125,-0.003,0.098,-0.135,-0.078,-0.107,0.053,0.074,0.017,0.275,-0.004
NDUFB1 (UniProt O75438),0.031,-0.029,0.029,-0.062,0.083,0.076,-0.196,0.06,0.019,-0.27,-0.044,-0.055,-0.08,-0.028,0.044,–,0.001,–,0.105,–
